Laboratory results taken from ChEMBL document CHEMBL1201862, “PubChem BioAssay data set” (2004).
Screen size: about 18,000 compounds; about 750 (4.2%) were called active. Inconclusive results (about 13%) are left out. The calls are words filed in the database; no cut-off is given here. Many of the other results were omitted from the sample, so actives are more common in it than they were.

Experiment: qHTS for Inhibitors of binding or entry into cells for Lassa Virus.

Q: For `CC12C(=O)OC(=O)C1(C)C1CCC2O1` (stereo unspecified), which Potency is on record?
A: 562 µM (active)
